Experimental findings from PubChem BioAssay AID1879 (The Scripps Research Institute Molecular Screening Center, 2009) are described below.

Some of the results follow. Values without a mark were called inactive. Activity calls are given as the source filed them. No stated cut-off is given here; in the data, active means inhibition above about 13%; inactive means the rest.

The test has as its system SARS coronavirus 3C-like protease (3CLpro). The experiment in a line: confirmation of SARS coronavirus 3C-like protease inhibitors, retest, confirmation, biochemical (AID 1879). Particulars: QFRET protease activity assay, at 6 µM, active compounds read high.
In the case of `O=C(O)c1ccc(NC(=O)c2cn(-c3ccccc3)nc2-c2ccc(Cl)cc2)cc1`, the inhibition – broadly, the change of the read-out against control, counted positive when it falls – was 6.65%.
Consider `C=C(C)COc1ccc(-c2n[nH]c(C)c2-c2ccccc2)c(O)c1`, for which the inhibition is 5.95%.
In the case of `O=Cc1cn(Cc2ccccc2)nc1-c1cccnc1`, the inhibition was 47.9% (active).
Turning to `COC(=O)c1cc(NC(=O)Cc2ccccc2[N+](=O)[O-])ccc1Cl`, the inhibition is 15% (active).
As for `COc1ccccc1N(C(=O)Cn1nnc2ccccc21)C(C(=O)NCc1ccco1)c1ccc(C)o1` (centres undefined), the inhibition was 26.2% (active).
As to `CC(C)c1ccc(N(C(=O)c2ccco2)C(C(=O)NC2CCCC2)c2cccnc2)cc1` (centres undefined), the inhibition is 47.8% (active).
As for `C[C@@]12C(=O)N(c3cccc(Br)c3)C(=O)N1[C@H](c1ccc(Cl)cc1)[C@@H]1C(=O)N(C3CCCCC3)C(=O)[C@@H]12`, the inhibition was 15.9% (active).
For `CCCCNC(=O)N(O)C1N(/N=C/c2ccc(N(C)C)cc2)C(=S)SC1(C)C` (centres undefined), the inhibition was -0.44%.
Take `Cc1cccc(C(=O)Nc2nnc(Cc3c[nH]c4ccccc34)s2)c1`: the inhibition is 5.81%.
The value for `CN1CCN(CC(=O)Nc2cccc([N+](=O)[O-])c2)CC1` was 1.01%; that for `CC(=O)c1cc(-c2ccccc2)[nH]c1N1CCCC1` was 22.5% (active); that for `O=C(NCc1ccccc1)c1ccc(S(=O)(=O)Nc2cccc(C(F)(F)F)c2)cc1` was 7.75%.
As to `O=C1C(=O)N(CC2COc3ccccc3O2)c2ccccc21` (centres undefined), the inhibition was 23.1% (active).
Under `Cc1ccc(C(=O)NCCN2CCOCC2)cc1C` stands 0.81%; under `O=C(c1cc(=O)c2ccccc2o1)N1CCN(c2ccccc2)CC1`, 12.2%.
For `Cc1ccc(OCC(=O)Nc2ccc(C(=O)O)cc2NC(=O)COc2ccc(C)c(C)c2)cc1C`, the inhibition was 8.89%.
Turning to `COC(=O)COc1cccc2c(=O)n(CC(=O)NCc3ccccc3)ccc12`, the inhibition was 5.39%.
Consider `Cc1cccc2c1N(CCOc1ccccc1)C(=O)C2=O`, for which the inhibition is 19.1% (active).
The value for `CCC(C)(C)NC(=O)C(c1ccc(O)cc1)N(C(=O)Cn1nnc2ccccc21)c1ccc(NC(C)=O)cc1` (centres undefined) was 25.6% (active).
